An excerpt weighted towards active compounds, which were near 1.3% of everything screened.
Mtb hypoxia rep = PubChem AID 1159583; M. tuberculosis hypoxia-regulated fluorescent reporter, fluorescence; fluorescence inhibition, % (no concentration beside the values); 300,000 tested, 0.1% active; in the data active means fluorescence inhibition mostly above about 23%, no sharp cut-off; inactive means mostly below about 17%
3CLpro inhibitor = SARS-CoV 3CLpro protease inhibitors, primary screen, biochemical, quenched FRET. Replicase polyprotein 1ab (Severe acute respiratory syndrome coronavirus), P0C6X7. recombinant SARS-CoV 3CLpro, quenched FRET peptide cleavage. inhibition, % at 6 µM. 290,000 tested, 0.14% active; in the data active means inhibition above about 12%
VHR inh abs = VHR1 phosphatase inhibitors, primary screen, biochemical, absorbance, uHTS; recombinant VHR phosphatase, pNPP absorbance; inhibition, % at 13.3 µM; 290,000 tested, 0.52% active; Dual specificity protein phosphatase 3 (Homo sapiens), P51452; in the data active means inhibition above about 50%
Target sequence (P51452 whole entry, looked up): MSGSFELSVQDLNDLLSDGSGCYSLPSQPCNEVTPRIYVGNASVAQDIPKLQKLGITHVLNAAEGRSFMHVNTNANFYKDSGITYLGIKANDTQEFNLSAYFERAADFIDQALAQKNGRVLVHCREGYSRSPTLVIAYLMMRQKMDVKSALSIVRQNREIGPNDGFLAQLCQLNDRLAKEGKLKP
PriA SSB inh = inhibitors of Klebsiella pneumoniae PriA binding to SSB C-terminal tail, primary screen, biochemical, AlphaScreen | inhibition, % at 33 µM | 430,000 tested, 0.6% active | AlphaScreen SSBct-PriA binding, biotinylated peptide | PriA–SSB C-terminal tail interaction (Klebsiella pneumoniae) | AID 1272365, 2023; in the data active means inhibition mostly above about 37%, no sharp cut-off; inactive means mostly below about 20%
CCHF vOTU inh-1 = CCHFV vOTU protease inhibitors, primary screen, biochemical, Pep-AMC substrate, fluorescence; 370,000 tested, 0.55% active; Crimean-Congo hemorrhagic fever virus L polyprotein viral ovarian tumor (vOTU) protease …; inhibition, % at 11.5 µM; AID 651958, 2012
CCHF vOTU inh-2 = CCHFV vOTU protease inhibitors, confirmation, biochemical, Pep-AMC substrate, fluorescence; shares compounds with CCHF vOTU inh-1; Recombinant CCHFV vOTU; inhibition, % at 11.5 µM; 1,900 tested, 17% active; AID 686976, 2013
Large screens that a line does not name were inactive (follow-up assays come after a bar, where shown). Unless noted, no stated cut-off is given here; in the data, active means inhibition above about 30%; inactive means the rest.

CC1CCC(N(C)C(=O)CN2C(=O)NC(c3ccccc3)(c3ccccc3)C2=O)CC1 (stereo not given)	none (no result: Mtb hypoxia rep, 3CLpro inhibitor, VHR inh abs, PriA SSB inh)
Nc1nnc(-c2cccc(F)c2)o1	none (no result: Mtb hypoxia rep, 3CLpro inhibitor, VHR inh abs, CCHF vOTU inh-1)
C/C(Cl)=C\Cn1c(N2CCCCCC2)nc2c1c(=O)n(C)c(=O)n2C	CCHF vOTU inh-1 31 | CCHF vOTU inh-2 inactive
CCCCn1c(NC(=O)c2ccc(Br)o2)c(S(=O)(=O)c2ccccc2)c2nc3ccccc3nc21	CCHF vOTU inh-1 60 | CCHF vOTU inh-2 inactive
COc1ccc(C2(c3ccc(OC)cc3)NC(=O)N(CC(=O)N(C)C3CCC(C)CC3)C2=O)cc1 (stereo not given)	CCHF vOTU inh-1 30 (no result: 3CLpro inhibitor, VHR inh abs) | CCHF vOTU inh-2 inactive
CC(=O)c1ccc(N2CCN(C(=O)c3ccc(OCc4c(C)noc4C)cc3)CC2)cc1	CCHF vOTU inh-1 34 | CCHF vOTU inh-2 inactive
Cc1ccc(NC(=O)C(CC(C)C)NC(N)=O)cc1Cl (stereo not given)	none
CCCCCn1c(NC(=O)c2ccco2)c(S(=O)(=O)c2ccc(C)cc2)c2nc3ccccc3nc21	CCHF vOTU inh-1 71 | CCHF vOTU inh-2 inactive
O=C(NC1CCCC1)c1n[nH]nc1-c1cccc(Cl)c1	none (no result: Mtb hypoxia rep, 3CLpro inhibitor, VHR inh abs, CCHF vOTU inh-1)
Cc1ccc(S(=O)(=O)Nc2ccccc2C(=O)Nc2nc3c(F)cc(F)cc3s2)cc1	none (no result: Mtb hypoxia rep, 3CLpro inhibitor, VHR inh abs, CCHF vOTU inh-1)
CCn1nnnc1SCC(=O)c1cccc(OC)c1	none
S=C(NCc1ccccn1)Nc1cccc(Cl)c1	none
O=C(CSc1nnc(-c2ccccc2)n1Cc1ccco1)Nc1ccc(OCc2ccccc2)cc1	CCHF vOTU inh-1 32 (no result: Mtb hypoxia rep, 3CLpro inhibitor, VHR inh abs, PriA SSB inh) | CCHF vOTU inh-2 inactive
COc1ccc(-n2nnnc2SCC(=O)c2cccc(OC)c2)cc1	CCHF vOTU inh-1 31 | CCHF vOTU inh-2 inactive
O=[N+]([O-])c1c(NCCCO)cc(SCc2ccco2)c2nonc12	CCHF vOTU inh-1 48 | CCHF vOTU inh-2 inactive
CC1(C)CC(=O)C2=C(C1)c1c(ccc3ccccc13)NC2c1ccc(C(=O)O)cc1 (stereo not given)	none
O=C(Cn1cnc2ccccc2c1=O)N1CC(S(=O)(=O)C2CCCCC2)C1	none (no result: Mtb hypoxia rep, 3CLpro inhibitor, VHR inh abs, CCHF vOTU inh-1)
CC1(C)CC(=O)C2=C(C1)c1c(ccc3ccccc13)NC2c1cc([N+](=O)[O-])cc([N+](=O)[O-])c1O (stereo not given)	CCHF vOTU inh-1 44 | CCHF vOTU inh-2 inactive
CCCCn1c(NC(=O)c2ccco2)c(C(=O)OCC)c2nc3ccccc3nc21	CCHF vOTU inh-1 55 | CCHF vOTU inh-2 inactive
O=C(NN1C(=O)/C(=C\c2cccc3ccccc23)SC1=S)C(c1ccccc1)c1ccccc1	none (no result: Mtb hypoxia rep, 3CLpro inhibitor, VHR inh abs, CCHF vOTU inh-1)
O=c1[nH]c(Nc2ccccc2)cc2cc(Br)ccc12	CCHF vOTU inh-1 101 (no result: 3CLpro inhibitor, VHR inh abs) | CCHF vOTU inh-2 98
O=c1[nH]c(Nc2ccccc2)cc2ccccc12	CCHF vOTU inh-1 88 (no result: Mtb hypoxia rep) | CCHF vOTU inh-2 inactive
CC(=NNC(=S)Nc1cccc(Cl)c1)c1ccccn1	CCHF vOTU inh-1 30 (no result: Mtb hypoxia rep, 3CLpro inhibitor, VHR inh abs) | CCHF vOTU inh-2 inactive
COc1ccccc1Nc1cc2cc(Br)ccc2c(=O)[nH]1	CCHF vOTU inh-1 109 (no result: 3CLpro inhibitor, VHR inh abs) | CCHF vOTU inh-2 93
CC(C)n1c(SC2C(=O)CC(C)(C)CC2=O)nc2c1c(=O)n(C)c(=O)n2C	CCHF vOTU inh-1 30 | CCHF vOTU inh-2 inactive
Cc1ccccc1C(=O)Nc1ccc(-c2ccc(N3CCCC3)nn2)cc1	none (no result: Mtb hypoxia rep, 3CLpro inhibitor, VHR inh abs, CCHF vOTU inh-1)
OCCNc1ncnc2c1c(-c1ccccc1)c(-c1ccccc1)n2Cc1ccco1	none (no result: Mtb hypoxia rep)
CC(=O)N(/N=C1\Sc2ccccc2C1=O)c1ccccc1C	CCHF vOTU inh-1 47 (no result: Mtb hypoxia rep, PriA SSB inh) | CCHF vOTU inh-2 38
COc1ccccc1NC(=O)CSc1n[nH]c(-c2ccco2)n1	none (no result: Mtb hypoxia rep, 3CLpro inhibitor, VHR inh abs)
CC(=O)OCCNc1cc(SCc2ccco2)c2nonc2c1[N+](=O)[O-]	none (no result: CCHF vOTU inh-1)
CCN1C(=O)c2cc(NC(=O)COc3ccc(Cl)cc3)ccc2Oc2ccccc21	none (no result: Mtb hypoxia rep, 3CLpro inhibitor, VHR inh abs, CCHF vOTU inh-1)
O=C(Nc1nc(-c2ccccn2)cs1)C1CC1c1ccccc1C(F)(F)F (stereo not given)	none (no result: Mtb hypoxia rep, 3CLpro inhibitor, VHR inh abs, CCHF vOTU inh-1)
Cc1nc(-c2cccnc2)sc1CCNC(=O)C1CCCCC1	none (no result: Mtb hypoxia rep, 3CLpro inhibitor, VHR inh abs, CCHF vOTU inh-1)
CC(=O)Nc1ccc(S(=O)(=O)Nc2ccc3c(c2)NC(=O)C(C)(C)CO3)cc1	none (no result: Mtb hypoxia rep, 3CLpro inhibitor, VHR inh abs, CCHF vOTU inh-1)
O=C(CSc1n[nH]c(-c2cccnc2)n1)Nc1ccccc1	none (no result: Mtb hypoxia rep)
COc1ccc(OC)c(Nc2cc3ccccc3c(=O)[nH]2)c1	CCHF vOTU inh-1 99 (no result: 3CLpro inhibitor, VHR inh abs) | CCHF vOTU inh-2 90

Screening results (PubChem)
